Assay [1] in a line: binders of probe aFSTL3 on microarray, primary screen, stem cell growth factor project, biochemical, small-molecule microarray, fluorescence 635/667 (AID 1064).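 Note: measures binding of the biotinylated anti-FSTL3 antibody to printed compounds.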 The note with it: higher = more signal.
The nature of assay [2]: binders from COS7 lysate, DM2A8 probe, primary screen, torsin A project, cell lysate, small-molecule microarray, fluorescence 635/667 (AID 1065). The following applies: higher = more signal, COS7 lysate expressing mutant human TOR1A.
Assay [3] in a line: binders of probe aFGF2 on microarray, primary screen, stem cell growth factor project, biochemical, small-molecule microarray, fluorescence 635/667 (AID 1067).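 Note: measures binding of biotinylated aFGF2 protein to printed compounds on slides; z-score merges feature fluorescence and signal-to-noise across triplicate slides.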 The following applies: higher = more signal.
The nature of assay [4]: binders of probe aFGF10 on microarray, primary screen, stem cell growth factor project, biochemical, small-molecule microarray, fluorescence 635/667 (AID 1071).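 Note: score merges 667 nm spot intensity and signal to noise from triplicate slides.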 The note with it: higher = more signal.
In assay [5] the target is Neurogenic locus notch homolog protein 2 (Homo sapiens) (UniProt Q04721). The assay can be described thus: Notch2 binders on small-molecule microarrays, primary screen, biochemical, small-molecule microarray, 635 nm fluorescence, stem cell growth factors (AID 1073). The note with it: Notch2 binding, higher = more signal.
Neurogenic locus notch homolog protein 2 (Homo sapiens), sequence (Q04721 whole entry, looked up, canonical isoform): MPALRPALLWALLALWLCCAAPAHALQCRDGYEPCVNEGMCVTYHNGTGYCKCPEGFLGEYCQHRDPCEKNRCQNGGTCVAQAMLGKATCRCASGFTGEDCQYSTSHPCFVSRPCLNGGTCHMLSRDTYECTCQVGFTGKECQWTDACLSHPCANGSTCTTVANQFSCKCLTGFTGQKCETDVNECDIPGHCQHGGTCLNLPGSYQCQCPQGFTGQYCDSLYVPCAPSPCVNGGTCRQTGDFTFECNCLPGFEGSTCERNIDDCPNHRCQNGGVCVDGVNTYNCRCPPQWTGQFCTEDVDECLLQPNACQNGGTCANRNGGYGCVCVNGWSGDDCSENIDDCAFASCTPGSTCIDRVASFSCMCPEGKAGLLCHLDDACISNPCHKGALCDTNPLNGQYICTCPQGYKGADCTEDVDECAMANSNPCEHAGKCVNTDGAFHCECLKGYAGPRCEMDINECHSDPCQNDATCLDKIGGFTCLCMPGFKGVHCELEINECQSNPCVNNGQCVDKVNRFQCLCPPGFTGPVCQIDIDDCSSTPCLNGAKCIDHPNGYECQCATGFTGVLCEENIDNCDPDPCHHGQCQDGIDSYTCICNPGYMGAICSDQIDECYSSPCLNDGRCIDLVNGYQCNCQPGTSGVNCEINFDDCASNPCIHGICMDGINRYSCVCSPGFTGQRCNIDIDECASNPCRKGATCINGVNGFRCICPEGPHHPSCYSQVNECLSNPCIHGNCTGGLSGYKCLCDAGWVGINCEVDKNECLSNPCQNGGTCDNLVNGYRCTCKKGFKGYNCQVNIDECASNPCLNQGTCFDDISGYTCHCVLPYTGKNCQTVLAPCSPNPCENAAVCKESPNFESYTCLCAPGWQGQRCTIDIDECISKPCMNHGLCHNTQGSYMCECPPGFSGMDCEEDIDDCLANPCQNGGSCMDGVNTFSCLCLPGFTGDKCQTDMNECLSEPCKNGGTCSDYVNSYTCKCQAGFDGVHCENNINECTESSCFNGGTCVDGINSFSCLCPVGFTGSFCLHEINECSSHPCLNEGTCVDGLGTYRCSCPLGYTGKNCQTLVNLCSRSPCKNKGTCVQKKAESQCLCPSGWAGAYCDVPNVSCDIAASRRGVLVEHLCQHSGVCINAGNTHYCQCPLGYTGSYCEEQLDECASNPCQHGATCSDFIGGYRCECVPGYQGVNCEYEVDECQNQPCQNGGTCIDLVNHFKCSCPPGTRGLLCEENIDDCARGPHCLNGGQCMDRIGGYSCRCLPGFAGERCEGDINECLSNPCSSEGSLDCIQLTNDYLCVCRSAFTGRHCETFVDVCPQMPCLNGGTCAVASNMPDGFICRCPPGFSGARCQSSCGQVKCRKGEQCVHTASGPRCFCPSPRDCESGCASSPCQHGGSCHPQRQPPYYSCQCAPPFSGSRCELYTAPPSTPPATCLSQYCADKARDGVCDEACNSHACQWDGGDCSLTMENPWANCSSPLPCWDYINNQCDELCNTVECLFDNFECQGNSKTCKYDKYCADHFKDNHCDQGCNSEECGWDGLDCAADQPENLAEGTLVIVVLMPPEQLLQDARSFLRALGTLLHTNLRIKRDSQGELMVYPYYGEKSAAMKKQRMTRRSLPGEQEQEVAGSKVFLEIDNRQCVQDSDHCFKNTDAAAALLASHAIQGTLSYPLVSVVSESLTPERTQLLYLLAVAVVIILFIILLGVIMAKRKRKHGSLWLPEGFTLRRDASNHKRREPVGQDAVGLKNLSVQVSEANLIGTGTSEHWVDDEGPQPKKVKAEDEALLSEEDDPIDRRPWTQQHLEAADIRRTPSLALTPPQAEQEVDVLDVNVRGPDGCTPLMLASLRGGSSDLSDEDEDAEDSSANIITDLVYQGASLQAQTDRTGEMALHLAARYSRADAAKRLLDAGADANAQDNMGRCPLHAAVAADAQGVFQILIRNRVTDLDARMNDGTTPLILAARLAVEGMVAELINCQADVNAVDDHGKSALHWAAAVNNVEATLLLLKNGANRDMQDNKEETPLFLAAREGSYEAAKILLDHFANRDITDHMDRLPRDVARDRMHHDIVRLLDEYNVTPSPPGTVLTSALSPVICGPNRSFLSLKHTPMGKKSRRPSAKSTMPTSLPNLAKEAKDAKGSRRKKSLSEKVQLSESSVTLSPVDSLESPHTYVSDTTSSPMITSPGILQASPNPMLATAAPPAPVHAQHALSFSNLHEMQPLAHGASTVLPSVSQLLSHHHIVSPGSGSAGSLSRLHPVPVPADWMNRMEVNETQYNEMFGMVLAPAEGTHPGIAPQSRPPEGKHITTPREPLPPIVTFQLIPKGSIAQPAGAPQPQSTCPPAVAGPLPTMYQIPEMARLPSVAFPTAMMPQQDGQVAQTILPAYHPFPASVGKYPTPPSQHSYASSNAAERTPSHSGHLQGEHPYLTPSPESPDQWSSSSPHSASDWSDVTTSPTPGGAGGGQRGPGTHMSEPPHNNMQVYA
Assay [6] deals with Pro-neuregulin-1, membrane-bound isoform (Homo sapiens) (UniProt Q02297). The assay is described as follows: NRG1 binders on small-molecule microarrays, primary screen, psychiatric disease protein project, biochemical, small-molecule microarray, fluorescence 635/667 (AID 1075).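 Note: score combines 667 nm spot fluorescence with signal to noise.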 The note with it: NRG1 binding, 635 nm fluorescence, higher = more signal.
Pro-neuregulin-1, membrane-bound isoform (Homo sapiens), sequence (Q02297 whole entry, looked up, the tested form may be a part, canonical isoform): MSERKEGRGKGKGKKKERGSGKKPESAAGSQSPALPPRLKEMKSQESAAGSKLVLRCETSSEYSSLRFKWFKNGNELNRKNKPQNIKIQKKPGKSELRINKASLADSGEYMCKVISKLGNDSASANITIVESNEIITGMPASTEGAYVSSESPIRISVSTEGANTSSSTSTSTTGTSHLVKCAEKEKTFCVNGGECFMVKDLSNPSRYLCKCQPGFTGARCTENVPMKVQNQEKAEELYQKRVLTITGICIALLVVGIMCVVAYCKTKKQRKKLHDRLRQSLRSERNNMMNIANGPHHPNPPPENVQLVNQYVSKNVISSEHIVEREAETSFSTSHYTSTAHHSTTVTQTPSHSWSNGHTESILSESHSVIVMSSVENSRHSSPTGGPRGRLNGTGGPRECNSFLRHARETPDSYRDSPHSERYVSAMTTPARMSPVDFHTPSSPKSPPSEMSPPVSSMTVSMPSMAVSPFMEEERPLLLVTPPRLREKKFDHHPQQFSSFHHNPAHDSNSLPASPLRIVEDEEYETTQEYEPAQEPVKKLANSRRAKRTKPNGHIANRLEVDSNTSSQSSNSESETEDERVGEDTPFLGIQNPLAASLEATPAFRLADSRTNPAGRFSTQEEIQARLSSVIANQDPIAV
The test system of assay [7] is Neuregulin-1 EGF-like domain. The assay can be described thus: binders of neuregulin-1 EGF-like domain, primary screen, biochemical, small-molecule microarray, 635 nm fluorescence (AID 1081).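 Note: binding of the protein to compounds printed on small-molecule microarray slides.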 The note with it: small-molecule microarray binding, higher = more signal.
A short description of assay [8]: FRG1 promoter luciferase signal modulators, primary screen, FRG1 inhibition for FSHD, cell-based, C2C12 myotubes, firefly/Renilla luciferase, luminescence (AID 1084). The note with it: higher = more signal, called active from +8 up or from −8 down.
Assay [9] in a line: binders of probe aFST on microarray, primary screen, stem cell growth factor project, biochemical, small-molecule microarray, fluorescence 635/667 (AID 1086).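 Note: score merges 667 nm fluorescence with signal-to-noise of each printed compound spot.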 The following applies: higher = more signal.
Assay [10] in a line: binders of probe aHhip on microarray, primary screen, stem cell growth factor project, biochemical, small-molecule microarray, fluorescence 635/667 (AID 1087).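 Note: score merges spot fluorescence at 667nm with spot signal to noise ratio.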 The following applies: higher = more signal.

SMILES strings stand for the structures. The source made the active and inactive calls.

On to `C#CCCCON=C1C[C@@H](O)[C@@H](O)[C@@H]2[C@@H]3C(=O)N(Cc4ccc5c(c4)OCO5)C(=O)[C@@H]3CC[C@H]12`, for which the composite z-score is -0.264 in assay [1]; 0.933 in [2]; -0.0533 in assay [3]; 0.716 in [4]; 0.624 in [5]; 0.662 in assay [6]. Further, the composite z-score in assay [7] was 0.695; in [9] it was -0.0042; in [10], -0.342. The z-score in assay [8] was 0.523 (inactive).
For the molecule `CCCCO[C@H]1C[C@H]2C(Br)=C[C@@]1(CO)C(=O)[C@]21CO1`, the composite z-score in [1] was -0.599; in assay [2] it was 0.407; in assay [3], -0.0785; in assay [4], -0.367; in assay [5], -0.0029; in assay [6], -0.534. Moreover, the composite z-score in assay [7] was -0.802; in [9], 0.162; in assay [10], -0.156. In [8], the z-score is 0.715 (inactive).
Consider `COc1cc(CO)cc(I)c1O[C@H]1C=C(C(=O)NCCO)C[C@@H](NCCc2c[nH]c3ccccc23)[C@@H]1O`, for which the composite z-score in [1] is 0.318; in assay [2] it was 0.52; in [3], 0.0019; in assay [4], 1.01; in [5] it was 0.832; in assay [6] it was -0.0224. For the same molecule, the composite z-score is 1.01 in assay [7], 0.714 in assay [9] and -0.184 in assay [10]. Also, the z-score in assay [8] is -0.389 (inactive).
Consider `COc1ccc(-c2cc3c(c(-c4ccccc4)n2)[Si](C(C)C)(C(C)C)O[C@H]3c2ccccc2)cn1`, for which the composite z-score in [1] is -0.248; in assay [2], 0.0094; in [3], -0.106; in assay [4], 0.144; in [5], 0.241; in assay [6] it was 0.0264. Besides, the composite z-score in [7] was 0.335; in [9], -0.116; in assay [10], 0.316. In addition, in assay [8], the z-score is -0.68 (inactive).
Turning to `O=C1C2C=CC(C(O)C(c3ccccc3)c3ccccc3)N(Nc3ccc([N+](=O)[O-])cc3)C2C(=O)N1c1ccccc1` (stereo not given), the composite z-score worked out at 0.141 in [1]; 0.311 in assay [2]; 0.138 in [3]; 1.16 in assay [4]; 1.64 in [5]; 1.84 in assay [6]. Also, the composite z-score in [7] is 1.27; in assay [9], 1.37; in assay [10], -0.0994. Moreover, in assay [8], the z-score was 0.117 (inactive).
Consider `COCCOC(=O)N1C(=O)[C@@]2(c3ccccc31)[C@H](C(=O)N1CCc3cc(OC)c(OC)cc3C1)[C@H]1C(=O)O[C@H](c3ccccc3)[C@H](c3ccccc3)N1[C@@H]2c1ccccc1OCCO`, for which the composite z-score was 0.221 in [1]; 0.409 in [2]; -0.0009 in [3]; 0.66 in assay [4]; 0.809 in assay [5]; 0.607 in assay [6]. Moreover, the composite z-score in assay [7] worked out at 1.04; in [9], 0.481; in assay [10], 0.251. Moreover, the z-score in assay [8] was -0.381 (inactive).
Take `C=CCNC(=O)[C@H]1[C@@H]2C(=O)O[C@@H](c3ccccc3)[C@@H](c3ccccc3)N2[C@@H](c2ccc(O)cc2)[C@]12C(=O)Nc1ccc(C#CCNC(N)=O)cc12`: the composite z-score in [1] was 0.587; in [2], -0.0883; in assay [3], -0.128; in assay [4] it was -0.608; in assay [5] it was -1.11; in [6], 1.07. Further, the composite z-score is 0.858 in assay [7], -0.526 in [9] and -0.21 in assay [10]. Moreover, the z-score in assay [8] was -0.477 (inactive).
Consider `C=CCC(OC(C)=O)[C@@H]1[C@@H](N(Cc2ccc(-c3ccccc3)cc2)C(=O)c2ccc(-c3ccccc3)cc2)c2cc(OCCCO)ccc2N1C(=O)Cc1ccc(OC)cc1` (stereo not given in full), for which the composite z-score was -0.28 in assay [1]; 0.354 in [2]; -0.0676 in assay [3]; 0.27 in assay [4]; -0.142 in [5]; 0.0866 in assay [6]. Further, the results for the composite z-score in [7], in assay [9] and in assay [10] were -0.261, 0.391 and -0.189, respectively. In assay [8], the z-score is 0.826 (inactive).
`O=C(CS)NCCCCCNC(=O)[C@H]1C[C@H]2C(=O)N[C@@H](Cc3ccccc3)C(=O)N2[C@H]1c1ccc(O)cc1`: the composite z-score in [1] is 0.593; in assay [2], 0.395; in assay [3] it was -0.0176; in assay [4], 0.645; in assay [5], 1.02; in assay [6], 0.541. The composite z-score in [7] was 1.23; in assay [9] it was 0.446; in [10], -0.0919. Further, in assay [8], the z-score is 0.658 (inactive).
As for `COC(=O)Cn1c(C(=O)N2CCCC2)cc2c1C[C@H]1CN(C(=O)c3ccccc3)[C@@](Cc3ccc(OC)cc3)(C(=O)OC)[C@@H]21`, the composite z-score was 0.666 in assay [1]; -0.157 in assay [2]; 0.236 in assay [3]; 0.495 in assay [4]; 1.68 in assay [5]; 1.8 in assay [6]. Also, the composite z-score in assay [7] stood at 1.27; in [9], 1.7; in assay [10], 0.151. Moreover, the z-score in assay [8] was 0.0502 (inactive).
Turning to `COC(=O)C1=CC(c2ccc(CO)cc2)=CC(C2CC2)N(Cc2sc3ccccc3c2Cl)C=C1C(=O)OC` (stereo not given), the composite z-score was found to be 0.541 in assay [1]; 1.99 in [2]; 0.0083 in [3]; 0.88 in [4]; 1.26 in [5]; 1.68 in [6]. Further, the results for the composite z-score in assay [7], in [9] and in assay [10] were 1.33, 1.32 and 0.065, respectively. The z-score in [8] was -2.15 (inactive).
With `O=C1C[C@@](C(=O)NCCN2CCOCC2)(c2ccc([N+](=O)[O-])cc2)[C@@H](c2ccc(CO)cc2)N1C1CCCCC1`, the composite z-score in [1] stood at 0.224; in assay [2], 0.657; in [3], 0.11; in [4] it was 0.26; in assay [5] it was 0.576; in assay [6], 0.548. Also, the composite z-score was found to be 1.25 in [7], 0.133 in assay [9] and 0.0053 in [10]. For the same molecule, the z-score in assay [8] was 0.292 (inactive).
On to `CCCC[C@@H]1C[C@H]1[C@@H](NC(=O)c1cccs1)c1ccc(Cl)cc1`, for which the composite z-score is 0.521 in assay [1]; -0.6 in assay [2]; -0.141 in assay [3]; -0.543 in [4]; -1.45 in assay [5]; -0.273 in assay [6]. The composite z-score in assay [7] is -0.669; in assay [9] it was -0.531; in assay [10], -0.0003. Further, the z-score in assay [8] is 0.902 (inactive).
As for `[N-]=[N+]=NCc1ccccc1[C@H]1OC(c2ccc(OCCCO)cc2)=N[C@@]1(Cc1ccccc1N=[N+]=[N-])C(=O)NCc1ccccc1`, the composite z-score in assay [1] is 0.817; in assay [2], 0.155; in assay [3] it was 0.0308; in assay [4] it was 0.622; in assay [5] it was 1.28; in [6] it was 0.408. Besides, the composite z-score amounted to 0.807 in assay [7], 0.939 in [9] and 0.0595 in assay [10]. Besides, in assay [8], the z-score was -1.35 (inactive).
Take `O=C1C[C@@](C(=O)NC2CC2)(c2ccc([N+](=O)[O-])cc2)[C@@H](c2ccc(CO)cc2I)N1CC12CC3CC(CC(C3)C1)C2`: the composite z-score is -0.514 in assay [1]; -0.407 in [2]; 0.01 in assay [3]; 0.487 in [4]; 1.05 in assay [5]; 0.346 in assay [6]. Besides, the values for the composite z-score in assay [7], in [9] and in [10] were 1.24, 0.303 and -0.184, respectively. In addition, the z-score in assay [8] was -2.34 (inactive).
Regarding `CN1C2C=C(c3ccc(CO)cc3)C(C3C(=O)N(C(N)=O)C(=O)C32)C1c1cccs1` (stereo not given), the composite z-score in assay [1] is 0.631; in [2], 0.056; in assay [3], -0.0566; in [4] it was 0.0657; in assay [5], -0.458; in [6], 0.839. The composite z-score in [7] was 1.27; in assay [9], -0.221; in assay [10], -0.0645. The z-score in assay [8] was 1.02 (inactive).
For `CC(=O)NCCCC[C@@H]1NC(=O)[C@@H]2C[C@H](C(=O)NCc3ccc(F)cc3)[C@H](c3cccc(OCCO)c3)N2C1=O`, the composite z-score in assay [1] was 0.617; in [2], -0.0522; in [3], -0.0038; in [4] it was 0.107; in [5], -0.417; in assay [6] it was 1.39. Moreover, the composite z-score in assay [7] was 1.36; in assay [9], -0.205; in [10], -0.0237. Moreover, the z-score in assay [8] is 0.967 (inactive).

Values taken from PubChem BioAssay.
